Records with an inconclusive call do not appear. Active and inactive are the calls of the source. Unless noted, calls come from the whole dose curve; as a rule, active = well fitted inhibition curve with a large enough effect; inconclusive = small, poorly fitted or top-dose-only effect; inactive = flat fitted curve, though single readings scatter.
What was measured:
[1] = qHTS drug screen for cell cycle checkpoint inhibitors in PARPi-resistant BRCA-mutant ovarian cancer cell lines. (AID 1963452; calls by dose curve); settings: PEO1/OlaR viability, CellTiter-Glo luminescence, 96 h, stronger effect = lower value
Method in brief: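 PEO1, PEO4 and PEO1/OlaR ovarian cancer cells, 600 per well, exposed 96 h at 37C to a dilution series. Viability read by CellTiter-Glo luminescence, normalized to DMSO and empty wells; activity summarized as Z-AUC.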

[2] = qHTS for identification of novel therapeutic agents for treatment of microphthalmiaassociated transcription factor (MiT) renal cell carcinoma (RCC) (AID 1963991; calls by dose curve; note: potency is the fitted concentration of half-maximal effect); settings: CellTiter-Glo, 48 h; for z-score: stronger effect = lower value
Method in brief: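 Viability of three TFE3-fusion renal carcinoma lines measured by CellTiter-Glo after 48 h treatment with each of 1912 compounds at 11 concentrations. Responses scaled between DMSO (100%) and empty wells (0%) before curve fitting.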

[3] = qHTS profiling for inhibitors of Plasmodium falciparum proliferation (AID 504749); note: nearly all actives have a fitted effect of over 60% in size; note: potency is the fitted concentration of half-maximal effect;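 for activity, negative = inhibition: 0% = DMSO vehicle and full inhibition = artemisinin control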; settings: P. falciparum in erythrocytes, SYBR Green DNA, 72 h
Method in brief: (§1)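 Infected RBCs, 0.3% parasitemia/2.5% Hct final; cpd 72 h, 37 C, 5% CO2; lysis buffer with saponin/triton/SYBR Green I, o/n RT dark; FI 485/535; norm. to artemisinin (0.29 uM) and DMSO.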

3D7 = assay: as above; settings: P. falciparum in erythrocytes, SYBR Green DNA, 72 h; series mostly up to 28.7 µM
Method in brief: as §1

[4] = measured here: PEO1 parental Z-AUC
[5] = TFE3-RCC UOK109 viability, measured here: UOK109 Z-AUC
[6] = TFE3-RCC viability, measured here: UOK124 Z-AUC
[7] = TFE3-RCC viability, measured here: UOK145 Z-AUC
[8] = at 28.7 µM (top of the series), parasite line A
[9] = at 28.7 µM (top of the series), parasite line B
[10] = at 12.8 µM (top of the series), parasite line A
[11] = at 12.8 µM (top of the series), parasite line B

Row | Structure (SMILES) | Z-AUC [1] | Z-AUC [1, 4] | Z-AUC ([1]; measured here: PEO4 Z-AUC) | z-score [2, 5] | z-score [2, 6] | z-score [2, 7] | activity, negative = inhibition [3, 8] | activity, negative = inhibition [3, 9] | Potency (3D7) | Potency ([3]; parasite line A) | Potency ([3]; parasite line B) | activity, negative = inhibition [3, 10] | activity, negative = inhibition [3, 11] | Potency ([2]; TFE3-RCC UOK109 viability, active = Z-AUC below -0.8 in all three lines)
1 | C#CCN[C@@H]1CCc2ccccc21 | -0.484 (inactive) | -0.355 | -0.739 | 0.682 | 0.222 | 0.635 | 16.7% (inactive) | 9.12% (inactive) | inactive |  |  |  |  | 
2 | CCC(C)(C)c1ccc(CC(C)CN2C[C@@H](C)O[C@@H](C)C2)cc1 (some centres undefined) | 0.498 (inactive) | 0.321 | 0.288 | 0.00856 | 0.0457 | 1.19 | -5% (inactive) | -10.4% (inactive) |  |  |  |  |  | 
3 | CC(N)C12CC3CC(CC(C3)C1)C2 (centres undefined) | 0.887 (inactive) | 0.571 | 0.722 | 0.00344 | 0.654 | 0.503 | 7.36% (inactive) | -12% (inactive) |  |  |  |  |  | 
4 | C[C@]12C=CC(=O)C=C1CC[C@@H]1[C@@H]2C(=O)C[C@@]2(C)[C@H]1CC[C@]2(O)C(=O)CO | -0.919 (inactive) | -0.762 | -0.828 | 1.31 | 1.23 | -3.21 | 9.08% (inactive) | 14.6% (inactive) | inactive |  |  |  |  | 
5 | CO[C@@H]1[C@@H](OC(N)=O)[C@@H](O)[C@H](Oc2ccc3c(O)c(NC(=O)c4ccc(O)c(CC=C(C)C)c4)c(=O)oc3c2C)OC1(C)C | -0.0911 (inactive) | 0.276 | 0.63 | 0.755 | 0.269 | 0.567 |  |  |  |  |  |  |  | 
6 | NCCCC(O)(P(=O)(O)O)P(=O)(O)O | 0.983 (inactive) | 0.814 | 0.863 | 0.263 | 0.663 | 0.216 | 5.33% (inactive) | 1.25% (inactive) | inactive |  |  |  |  | 
7 | Cc1oc(=O)oc1CN1CCN(c2cc3c(cc2F)c(=O)c(C(=O)O)c2n3C(C)S2)CC1 (centres undefined) | -0.572 (inactive) | -0.35 | -0.652 | 0.77 | 0.785 | 0.456 |  |  | 11.2 µM (active) | 11.2 µM (active) | 8.91 µM (active) |  |  | 
8 | CCn1cc(C(=O)O)c(=O)c2cc(F)c(N3CCNCC3)cc21 | 0.488 (inactive) | 0.343 | 0.192 | 1.12 | 2.59 | 1.26 |  |  | inactive |  |  | -24.5% (inactive) | -18% (inactive) | 
9 | O=C(NCC1CN(c2ccc(N3CCOCC3=O)cc2)C(=O)O1)c1ccc(Cl)s1 (centres undefined) | -0.884 (inactive) | -0.579 | -0.444 | 0.607 | 0.69 | 0.507 |  |  |  |  |  |  |  | 
10 | Nc1nc(N)nc(-c2cc(Cl)ccc2Cl)n1 | 0.87 (inactive) | 0.667 | 0.862 | 0.0738 | 0.434 | 0.276 | -9.21% (inactive) | -1.76% (inactive) | inactive |  |  |  |  | 
11 | NC(=O)c1cccnc1 | 1.48 (inactive) | 1.33 | 1.21 | 0.739 | 0.417 | -0.282 | 9.61% (inactive) | 2.45% (inactive) | inactive |  |  |  |  | 
12 | Nc1nc(F)nc2c1ncn2[C@@H]1O[C@H](CO)[C@@H](O)[C@@H]1O | 0.0458 (inactive) | 0.0902 | 0.704 | -1.54 | -1.3 | -1.61 |  |  |  |  |  |  |  | 0.372 µM (active)
13 | O=NN(CCCl)C(=O)NC1CCCCC1 | 0.23 (inactive) | 1.4 | 1.4 | 0.385 | 1.51 | 1.28 | 5.42% (inactive) | 5.97% (inactive) | inactive |  |  |  |  | 
14 | CCOC(=O)c1ccc(OC(=O)CCCCCN=C(N)N)cc1 | 1.08 (inactive) | 1.13 | 0.861 | 0.377 | 0.137 | -0.125 |  |  |  |  |  | -3.04% (inactive) | 4.29% (inactive) | 
15 | C[C@@H]1CN(c2c(F)c(N)c3c(=O)c(C(=O)O)cn(C4CC4)c3c2F)C[C@H](C)N1 | 1.35 (inactive) | 1.39 | 1.15 | 1.8 | 2.67 | 1.6 |  |  |  |  |  |  |  | 
16 | COC(=O)Nc1nc2ccc(Sc3ccccc3)cc2[nH]1 | -0.927 (inactive) | -0.935 | -0.94 |  |  |  |  |  | inactive |  |  | 5.04% (inactive) | -0.246% (inactive) | 
17 | CCOC(=O)c1ccc(C#Cc2ccc3c(c2)C(C)(C)CCS3)nc1 | 1.4 (inactive) | 1.62 | 1.15 | 0.0377 | 0.696 | 0.0993 |  | -14.4% (inactive) | inactive |  |  |  |  | 
18 | CC[C@H](C)C(=O)O[C@H]1C[C@@H](C)C=C2C=C[C@H](C)[C@H](CC[C@@H]3C[C@@H](O)CC(=O)O3)[C@H]21 | 1 (inactive) | 1.47 | 1.3 |  |  |  | -2.1% (inactive) | -31.4% (inactive) | inactive |  |  |  |  | 
19 | Cc1nnc(NS(=O)(=O)c2ccc(N)cc2)s1 | 1.31 (inactive) | 0.997 | 1.46 |  |  |  | 1.45% (inactive) | 11.3% (inactive) | inactive |  |  |  |  | 
20 | NC(N)=NC(N)=NCCc1ccccc1 | 1.13 (inactive) | 0.288 | 0.483 |  |  |  |  | -17% (inactive) | inactive |  |  | -25.4% (inactive) | -8.82% (inactive) | 

— PubChem BioAssay (NCATS)
